# Laboratory results from PubChem BioAssay (NCATS).
# Several values for one entry are separate records, joined by “and”; a condition that tells them apart may be missing. Equal entries are not always repeated. Inconclusive results are not listed. A structure can be active in one record and inactive in another. Activity calls are given as the source filed them. Unless noted, the call rests on the fitted dose curve; in most records, active means well fitted curve in the direction sought with a large enough effect; inconclusive means small, poorly fitted or top-dose-only effect, or another doubt; inactive means no such curve, though single readings can be large; an effect the other way counts as inactive or inconclusive.
# What was measured:
# [1] = target: Estrogen receptor (Homo sapiens) (UniProt P03372); assay: qHTS assay for small molecule agonists of estrogen receptor alpha signaling (AID 588514; calls by dose curve;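 further: 0% = vehicle only and 100% = reference agonist; nearly all actives have a fitted effect of over 70% in size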)
# Chain of Estrogen receptor (Homo sapiens) (P03372 whole entry, looked up): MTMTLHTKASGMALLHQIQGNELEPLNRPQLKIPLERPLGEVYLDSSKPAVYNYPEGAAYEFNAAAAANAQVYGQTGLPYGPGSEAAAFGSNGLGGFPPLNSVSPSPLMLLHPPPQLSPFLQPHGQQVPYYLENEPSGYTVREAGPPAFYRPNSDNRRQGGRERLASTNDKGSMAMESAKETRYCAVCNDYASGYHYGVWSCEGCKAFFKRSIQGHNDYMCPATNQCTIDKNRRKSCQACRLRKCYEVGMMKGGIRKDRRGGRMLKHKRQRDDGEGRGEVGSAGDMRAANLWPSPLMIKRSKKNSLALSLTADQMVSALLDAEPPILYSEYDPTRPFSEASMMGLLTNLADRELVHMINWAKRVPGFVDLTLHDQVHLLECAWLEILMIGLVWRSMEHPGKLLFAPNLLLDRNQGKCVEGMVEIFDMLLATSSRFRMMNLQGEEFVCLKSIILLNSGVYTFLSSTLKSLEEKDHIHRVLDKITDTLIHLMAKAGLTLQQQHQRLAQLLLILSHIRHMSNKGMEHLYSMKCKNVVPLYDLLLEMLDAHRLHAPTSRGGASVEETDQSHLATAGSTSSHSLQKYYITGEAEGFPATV
# Outline: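 Reporter-gene assay. […] controls beta-lactamase in HEK 293 GripTite cells; after 18 hrs with compound, CCF4 substrate is added for 2 hrs and fluorescence is read.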
# [2] = target: Glucocorticoid receptor (Homo sapiens) (UniProt P04150); assay: qHTS assay for small molecule agonists of glucocorticoid receptor signaling (AID 588532; active means well fitted curve in the direction sought with a large enough effect in the signal ratio, with a control signal flat; the % refers to the signal ratio;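 further: 100% = dexamethasone at 0.1 µM and 0% = DMSO only wells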); details: HeLa MMTV-bla, beta-lactamase ratio, agonist, 18 h; stronger effect = higher value; percent of dexamethasone control, DMSO zero
# Chain of Glucocorticoid receptor (Homo sapiens) (P04150 whole entry, looked up): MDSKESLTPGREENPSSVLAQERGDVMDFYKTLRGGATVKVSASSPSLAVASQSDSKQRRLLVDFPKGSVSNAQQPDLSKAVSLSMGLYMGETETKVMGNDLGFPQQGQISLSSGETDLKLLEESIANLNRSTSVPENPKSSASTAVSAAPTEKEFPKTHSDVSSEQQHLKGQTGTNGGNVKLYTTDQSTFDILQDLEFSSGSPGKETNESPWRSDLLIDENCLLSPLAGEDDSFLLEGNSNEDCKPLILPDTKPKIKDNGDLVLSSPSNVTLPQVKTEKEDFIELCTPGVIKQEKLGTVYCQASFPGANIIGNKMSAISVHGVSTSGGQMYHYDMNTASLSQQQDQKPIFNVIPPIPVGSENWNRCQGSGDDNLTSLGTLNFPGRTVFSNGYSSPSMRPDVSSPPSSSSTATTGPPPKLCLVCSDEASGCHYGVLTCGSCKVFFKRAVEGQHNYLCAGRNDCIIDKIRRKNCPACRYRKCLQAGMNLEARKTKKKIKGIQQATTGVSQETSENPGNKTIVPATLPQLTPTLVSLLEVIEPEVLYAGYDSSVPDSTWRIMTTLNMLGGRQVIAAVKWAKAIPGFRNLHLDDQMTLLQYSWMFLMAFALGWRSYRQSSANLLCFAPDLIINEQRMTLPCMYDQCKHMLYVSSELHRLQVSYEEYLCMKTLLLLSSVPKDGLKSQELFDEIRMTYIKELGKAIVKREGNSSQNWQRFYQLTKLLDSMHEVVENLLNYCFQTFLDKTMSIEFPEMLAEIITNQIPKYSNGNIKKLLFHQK
# Outline: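 Agonist-mode qHTS: GRE-driven beta-lactamase in HeLa cells exposed 18 h to titrated compounds (up to 92 uM), then CCF4 ratio read after 2 h at RT; Hill-fitted EC50, efficacy relative to 0.1 uM dexamethasone.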
# [3] = target: Glucocorticoid receptor (Homo sapiens) (UniProt P04150); assay: qHTS assay for small molecule antagonists of glucocorticoid receptor signaling (AID 588533; active means well fitted inhibition curve with a large enough effect in the signal ratio, with a control signal flat, not every such curve was filed as active; the % refers to the signal ratio;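 further: cells stimulated with 2 nM dexamethasone as agonist; on the % scale 0 is the no-effect control and ±100 the full control effect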)
# Outline: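 Antagonist-mode qHTS: compound titrations added to GRE-bla HeLa cells, then dexamethasone 2 nM final; 18 h, 37 C. CCF4 FRET fluorescence normalized to dexamethasone and DMSO; IC50 from Hill fit.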
# [4] = target: Peroxisome proliferator-activated receptor gamma (Homo sapiens) (UniProt P37231); assay: qHTS assay for small molecule agonists of peroxisome proliferator-activated receptor gamma signaling (AID 588536; active means well fitted curve in the direction sought with a large enough effect in the signal ratio, with a control signal flat, not every such curve was filed as active; the % refers to the signal ratio;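 further: 0% = DMSO basal wells and 100% = rosiglitazone at 2 µM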)
# Chain of Peroxisome proliferator-activated receptor gamma (Homo sapiens) (P37231 whole entry, looked up): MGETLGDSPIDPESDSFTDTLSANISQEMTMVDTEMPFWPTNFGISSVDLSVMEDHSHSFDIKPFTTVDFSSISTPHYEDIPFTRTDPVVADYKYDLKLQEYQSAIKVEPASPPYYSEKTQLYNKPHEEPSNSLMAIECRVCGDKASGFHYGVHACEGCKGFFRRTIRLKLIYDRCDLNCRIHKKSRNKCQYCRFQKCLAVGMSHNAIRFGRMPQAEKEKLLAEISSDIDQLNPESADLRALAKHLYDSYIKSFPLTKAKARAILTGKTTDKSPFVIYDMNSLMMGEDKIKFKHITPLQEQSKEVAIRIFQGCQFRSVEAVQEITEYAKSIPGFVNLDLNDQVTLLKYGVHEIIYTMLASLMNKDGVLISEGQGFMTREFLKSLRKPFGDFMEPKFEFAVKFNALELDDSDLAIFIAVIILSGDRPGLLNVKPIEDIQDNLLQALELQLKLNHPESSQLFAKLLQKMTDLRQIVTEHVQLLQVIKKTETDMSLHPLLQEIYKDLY
# Outline: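 Test agents, titrated, stimulated HEK293 UAS-bla cells overnight (16 h, 37 C). Substrate CCF4 was then added for two hours at room temperature before fluorescence reading.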
# [5] = qHTS assay for small molecule agonists of retinoid X receptor alpha signaling (AID 588544; calls by dose curve; further: potency means the concentration at half of the fitted maximal effect;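 on activation: 0% = DMSO basal wells and 100% = reference agonist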); details: HEK293T RXRa-UAS-bla, beta-lactamase reporter, 18 h; 530 nm emission
# [6] = target: Retinoic acid receptor RXR-alpha (Homo sapiens) (UniProt P19793); assay: as above
# Chain of Retinoic acid receptor RXR-alpha (Homo sapiens) (P19793 whole entry, looked up): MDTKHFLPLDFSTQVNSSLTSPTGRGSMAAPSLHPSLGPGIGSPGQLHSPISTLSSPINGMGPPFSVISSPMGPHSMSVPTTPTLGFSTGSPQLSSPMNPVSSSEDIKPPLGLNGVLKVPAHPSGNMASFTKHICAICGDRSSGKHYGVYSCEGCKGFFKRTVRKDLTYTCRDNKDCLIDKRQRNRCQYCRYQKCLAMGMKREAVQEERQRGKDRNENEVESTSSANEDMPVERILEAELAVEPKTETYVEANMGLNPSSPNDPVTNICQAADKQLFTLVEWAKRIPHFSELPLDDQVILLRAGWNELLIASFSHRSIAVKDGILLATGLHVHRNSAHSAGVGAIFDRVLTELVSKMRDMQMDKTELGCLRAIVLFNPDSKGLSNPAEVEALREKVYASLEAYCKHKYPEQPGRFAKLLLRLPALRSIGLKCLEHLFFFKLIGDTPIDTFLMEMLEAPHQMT
# [7] = target: Thyroid hormone receptor beta (Homo sapiens) (UniProt P10828); assay: qHTS assay for small molecule agonists of thyroid hormone receptor beta signaling (AID 588545; calls by dose curve;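 further: 0% = DMSO only and 100% = 10 nM T3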)
# Chain of Thyroid hormone receptor beta (Homo sapiens) (P10828 whole entry, looked up): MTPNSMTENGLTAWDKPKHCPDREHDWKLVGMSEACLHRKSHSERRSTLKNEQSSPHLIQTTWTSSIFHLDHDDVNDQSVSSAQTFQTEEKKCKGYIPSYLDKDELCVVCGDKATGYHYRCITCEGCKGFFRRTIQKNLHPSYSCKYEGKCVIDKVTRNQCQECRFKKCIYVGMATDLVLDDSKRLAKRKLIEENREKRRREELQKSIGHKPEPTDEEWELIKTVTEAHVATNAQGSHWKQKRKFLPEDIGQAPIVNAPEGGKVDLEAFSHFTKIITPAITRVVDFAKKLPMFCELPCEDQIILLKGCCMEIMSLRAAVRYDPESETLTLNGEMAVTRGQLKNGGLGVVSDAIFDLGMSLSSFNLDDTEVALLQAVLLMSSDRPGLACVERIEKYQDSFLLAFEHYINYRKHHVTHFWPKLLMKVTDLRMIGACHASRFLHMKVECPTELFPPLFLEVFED
# Outline: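 Beta-lactamase reporter activity under TR response element control is measured in HEK 293 cells after 18 hrs compound exposure. Signal is ratiometric CCF4 fluorescence, 460/530 nm.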
# [8] = qHTS assay for small molecule antagonists of retinoid X receptor alpha signaling (AID 588546; active means well fitted inhibition curve with a large enough effect in the signal ratio, with a control signal flat, not every such curve was filed as active; the % refers to the signal ratio;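 further: cells stimulated with 9-cis-retinoic acid as agonist; on the % scale 0 is the no-effect control and ±100 the full control effect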); details: HEK293T RXRa-UAS-bla, beta-lactamase ratio, antagonist mode; measured here: W530 green channel, cytotoxicity proxy
# Outline: (§1)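 Beta-lactamase reporter inhibition, read as CCF4 fluorescence ratio (ex 405, em 460/530 nm) after 2 h at RT. HEK293T UAS-bla cells, 2500/well, were stimulated with 9-cis-RA at 500 or 100 nM final alongside test compound for 18 h at 37 C.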
# [9] = target: Retinoic acid receptor RXR-alpha (Homo sapiens) (UniProt P19793); assay: as above; details: HEK293T RXRa-UAS-bla, beta-lactamase ratio, antagonist mode
# Outline: as §1
# [10] = target: Thyroid hormone receptor beta (Homo sapiens) (UniProt P10828); assay: qHTS assay for small molecule antagonists of thyroid hormone receptor beta signaling (AID 588547; active means well fitted inhibition curve with a large enough effect in the signal ratio, with a control signal flat, not every such curve was filed as active; the % refers to the signal ratio;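 further: cells stimulated with 0.4 nM T3 agonist during compound exposure; series mostly up to about 77 µM; on the % scale 0 is the no-effect control and ±100 the full control effect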); details: TR-UAS-bla HEK293, beta-lactamase ratio, antagonist mode, 18 h
# Outline: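 Inhibition of T3-driven (0.4nM final) beta-lactamase reporter activity was measured over 0.59 nM to 92 uM compound after 18 h at 37 C. The cells were GripTite HEK293 TR-UAS-bla in charcoal/dextran-stripped serum, with CCF4 ratio read-out and IC50 from Hill fits.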
# [11] = qHTS assay for environmental chemicals that activate the Aryl hydrocarbon Receptor (AhR) signaling pathway (AID 651777); details: 1A2-DRE human hepatoma cells, luciferase, 24 h; activation: stronger effect = higher value; further: % of control where 0% means no effect; nearly all actives have a fitted effect of over 15% in size
# Outline: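 Measured luciferase activity, read 30 min after One-Glo addition at room temperature, from human hepatoma cells bearing a dioxin response element–CYP1A2 promoter reporter and exposed to compound for 24 hr at 37 C.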
# [12] = target: Peroxisome proliferator-activated receptor alpha (Homo sapiens) (UniProt Q07869); assay: qHTS assay for small molecule agonists of the peroxisome proliferator-activated receptor alpha (PPARalpha) signaling pathway (AID 651778); details: PathHunter PPARalpha complementation, chemiluminescence, 6 h; max response: stronger effect = higher value; further: % of control where 0% means no effect
# Chain of Peroxisome proliferator-activated receptor alpha (Homo sapiens) (Q07869 whole entry, looked up): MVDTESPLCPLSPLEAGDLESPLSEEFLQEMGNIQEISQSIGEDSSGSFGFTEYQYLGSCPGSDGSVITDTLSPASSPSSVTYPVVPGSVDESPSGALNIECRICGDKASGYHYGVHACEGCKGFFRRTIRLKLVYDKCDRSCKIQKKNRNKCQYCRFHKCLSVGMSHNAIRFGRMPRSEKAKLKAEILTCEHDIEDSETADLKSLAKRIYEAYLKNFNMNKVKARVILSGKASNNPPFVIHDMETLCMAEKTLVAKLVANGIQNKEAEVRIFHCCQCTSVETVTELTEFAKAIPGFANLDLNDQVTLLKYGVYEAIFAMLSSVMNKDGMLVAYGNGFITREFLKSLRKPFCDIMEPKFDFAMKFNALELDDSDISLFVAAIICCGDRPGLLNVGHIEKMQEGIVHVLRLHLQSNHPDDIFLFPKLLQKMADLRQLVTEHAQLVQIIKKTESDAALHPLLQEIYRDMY
# Outline: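 Chemiluminescence from complemented enzyme reported PPARalpha activation in cells after 6 hr of compound treatment at 37 C. The detection reagent was incubated for 60 min at room temperature, and compounds were scored as agonists.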
# [13] = qHTS assay for small molecule agonists of the antioxidant response element (ARE) signaling pathway measured by Nrf2-dependant transcriptional activity - cell viability counter screen (AID 720653; active means well fitted curve in the direction sought with a large enough effect in the repeat runs; an effect the other way counts as inactive or inconclusive; further: on the % scale 0 is the no-effect control and ±100 the full control effect); details: ARE-bla HepG2 viability, CellTiter-Glo ATP luminescence, 16 h; max response: stronger effect = lower value
# Outline: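 Cytotoxicity counter screen: intracellular ATP quantified by CellTiter-Glo luminescence in the same ARE-bla HepG2 plates, after 16 h compound exposure and a 2 h beta-lactamase substrate step.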
# [14] = qHTS assay for cell viability of HEK293 cells (AID 743288); details: ATP luminescence (CellTiter-Glo), 18 h; max response: stronger effect = lower value; further: nearly all actives have a fitted effect of over 50% in size; further: potency means the concentration at half of the fitted maximal effect
# Outline: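 Total intracellular ATP, measured with a luciferase-coupled reagent, indicates the number of viable HEK293 cells. Exposure to test chemicals lasts 18 h at 37 C in 1,536-well format at 2,000 cells/well.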
# [15] = qHTS assay for cell viability of the p53RE-bla HCT-116 cell line (AID 743292); further: on the % scale 0 is the no-effect control and ±100 the full control effect; nearly all actives have a fitted effect of over 55% in size
# Outline: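 Intracellular ATP of p53RE-bla HCT-116 cells measured by luciferase luminescence following 16 h compound incubation at 37 C; DMSO-only wells served as vehicle controls.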
# [16] = target: Nuclear receptor subfamily 1 group I member 2 (Rattus norvegicus) (UniProt Q9R1A7); assay: qHTS assay for small molecule activators of the rat pregnane X receptor (rPXR) signaling pathway (AID 651751; call rule not given here; further: 0% is about no effect); details: rPXR reporter cells, luciferase (One-Glo), 24 h
# Chain of Nuclear receptor subfamily 1 group I member 2 (Rattus norvegicus) (Q9R1A7 whole entry, looked up): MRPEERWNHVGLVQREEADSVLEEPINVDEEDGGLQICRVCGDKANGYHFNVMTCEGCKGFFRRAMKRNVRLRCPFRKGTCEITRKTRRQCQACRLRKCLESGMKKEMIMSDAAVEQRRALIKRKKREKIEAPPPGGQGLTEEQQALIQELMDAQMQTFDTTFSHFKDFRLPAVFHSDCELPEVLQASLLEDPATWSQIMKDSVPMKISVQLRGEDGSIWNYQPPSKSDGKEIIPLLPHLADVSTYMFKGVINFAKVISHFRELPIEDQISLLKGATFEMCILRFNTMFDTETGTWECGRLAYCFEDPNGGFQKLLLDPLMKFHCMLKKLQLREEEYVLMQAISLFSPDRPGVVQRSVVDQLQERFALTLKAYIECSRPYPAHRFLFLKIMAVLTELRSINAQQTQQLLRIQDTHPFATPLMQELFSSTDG
# [17] = qHTS assay for small molecule antagonists of peroxisome proliferator-activated receptor delta signaling (AID 588535); details: HEK293T PPARd-UAS-bla, beta-lactamase FRET ratio, 18 h; 460 nm channel;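 further: cells co-treated with a PPAR-delta agonist as stimulator during compound exposure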
# Outline: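 Cell-based beta-lactamase assay in antagonist mode: 4000 HEK293T PPAR-delta-UAS-bla cells per well, 5 hr preincubation then 18 hr compound incubation at 37 C. IC50 obtained by Hill equation fitting.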
# [18] = target: Vitamin D3 receptor (Homo sapiens) (UniProt P11473); assay: qHTS assay for small molecule agonists of vitamin D receptor signaling (AID 588543; calls by dose curve;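 further: 0% = DMSO basal and 100% = reference agonist control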)
# Chain of Vitamin D3 receptor (Homo sapiens) (P11473 whole entry, looked up): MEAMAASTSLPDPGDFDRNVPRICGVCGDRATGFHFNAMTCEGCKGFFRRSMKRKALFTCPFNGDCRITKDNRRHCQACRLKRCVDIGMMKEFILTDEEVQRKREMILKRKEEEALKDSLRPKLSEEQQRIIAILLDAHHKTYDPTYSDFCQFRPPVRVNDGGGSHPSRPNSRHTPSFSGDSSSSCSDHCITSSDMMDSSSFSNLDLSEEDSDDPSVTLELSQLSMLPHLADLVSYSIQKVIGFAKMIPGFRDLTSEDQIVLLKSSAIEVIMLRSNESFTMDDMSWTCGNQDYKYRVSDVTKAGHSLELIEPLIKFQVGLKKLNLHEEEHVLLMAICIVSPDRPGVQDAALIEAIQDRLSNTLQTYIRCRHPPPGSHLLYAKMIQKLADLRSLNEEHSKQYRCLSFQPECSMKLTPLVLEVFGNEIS
# Outline: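 Agonist-mode beta-lactamase reporter: HEK293T VDR-UAS-bla cells in charcoal-stripped 2% FBS, compound series 16 h 37 C, CCF4 2 h RT. EC50 from Hill fit, scaled against DMSO and 50 nM calcitriol control.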
# [19] = qHTS assay for small molecule agonists of the antioxidant response element (ARE) signaling pathway measured by Nrf2-dependant transcriptional activity (AID 720636; active means well fitted curve in the direction sought with a large enough effect in the repeat runs; an effect the other way counts as inactive or inconclusive;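 further: HepG2 cells with an ARE-driven luciferase reporter; % of control where 0% means no effect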)
# Outline: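 In HepG2 cells engineered with an Nrf2-responsive luciferase gene, ARE induction was quantified as luminescence after 16 hr compound treatment at 37 C.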
# [20] = qHTS assay for small molecule activators of the human pregnane X receptor (PXR) signaling pathway (AID 720659; call rule not given here; further: 0% is about no effect)
structure (smiles),measurement,setting,value
c1ccc2cc3ccccc3cc2c1,Potency,[1],inactive
same,activation,[2],13.3% (inactive)
same,Potency,[3],inactive
same,outcome,[4],inactive
same,max response,[5],-12.9%
same,Potency,[6],inactive
same,Potency,[7],inactive
same,max response,[8],21.2%
same,max response,[9],-8.21% (inactive)
same,activity change % (negative = inhibition),[10],-13.8% (inactive)
same,activation,[11],1.49% (inactive)
same,max response,[12],-0.274% (inactive)
same,max response,[13],-8% (inactive)
same,max response,[14],-2.63% (inactive)
same,Potency,[15],inactive
same,max response,[16],4.65% (inactive)
CC/C=C/CCCCCCCCCCOC(C)=O,Potency,[1],inactive
same,activation,[2],2.34% (inactive)
same,Potency,[3],inactive
same,max response,[17],25.9%
same,outcome,[4],inactive
same,outcome,[18],inactive
same,max response,[5],-22.5%
same,Potency,[6],inactive
same,Potency,[7],inactive
same,activity change % (negative = inhibition),[10],4.15% (inactive)
same,activation,[11],-0.59% (inactive)
same,max response,[12],-1.44% (inactive)
same,Potency,[19],inactive
same,max response,[13],-0.636% (inactive)
same,max response,[14],-7.88% (inactive)
same,Potency,[15],inactive
same,max response,[16],3.81% (inactive)
same,outcome,[20],inactive
CCCCCCCC(=O)OC,Potency,[1],inactive
same,max response,[17],18.8%
same,outcome,[4],inactive
same,outcome,[18],inactive
same,max response,[5],14.7%
same,Potency,[6],inactive
same,Potency,[7],inactive
same,max response,[8],-15%
same,max response,[9],-8.88% (inactive)
same,activity change % (negative = inhibition),[10],13.2% (inactive)
same,activation,[11],-2.72% (inactive)
same,max response,[12],-3.16% (inactive)
same,Potency,[19],inactive
same,max response,[13],0.0694% (inactive)
same,max response,[14],-6.4% (inactive)
same,Potency,[15],inactive
same,max response,[16],2.14% (inactive)
same,outcome,[20],inactive
CC(C)(C)c1cc(C(C)(C)C)c(O)c(C(C)(C)C)c1,Potency,[1],inactive
same,activation,[2],22.2% (inactive)
same,Potency,[3],inactive
same,max response,[17],12%
same,max response,[5],-17.5%
same,Potency,[6],794 nM (active)
same,Potency,[7],inactive
same,activity change % (negative = inhibition),[10],-16.9% (inactive)
same,activation,[11],-0.208% (inactive)
same,max response,[12],7.66% (inactive)
same,Potency,[19],inactive
same,max response,[13],8.43% (inactive)
same,max response,[14],-4.45% (inactive)
same,Potency,[15],inactive
same,max response,[16],-4.2% (inactive)
same,outcome,[20],inactive
Cc1ccc(S(=O)(=O)C(I)I)cc1,Potency,[1],inactive
same,max response,[5],-69.8%
same,Potency,[6],inactive
same,activation,[11],-11.1% (inactive)
same,Potency,[19],inactive
same,outcome,[20],inactive
CC(=O)CC(=O)Nc1ccc(C)cc1C,activation,[2],7.78% (inactive)
same,Potency,[3],inactive
same,outcome,[4],inactive
same,Potency,[7],inactive
same,activation,[11],0.555% (inactive)
same,max response,[12],-1.32% (inactive)
same,max response,[13],-2.61% (inactive)
same,max response,[14],-7.21% (inactive)
same,Potency,[15],inactive
same,max response,[16],-1.86% (inactive)
same,outcome,[20],inactive
CC(=O)CC(=O)Nc1ccccc1C,Potency,[1],inactive
same,activation,[2],2.41% (inactive)
same,Potency,[3],inactive
same,outcome,[18],inactive
same,max response,[5],16.5%
same,Potency,[6],inactive
same,Potency,[7],inactive
same,max response,[8],14.1%
same,max response,[9],-30.4% (inactive)
same,activity change % (negative = inhibition),[10],7.41% (inactive)
same,activation,[11],3.12% (inactive)
same,max response,[12],-0.992% (inactive)
same,max response,[13],-6.37% (inactive)
same,max response,[14],-10.9% (inactive)
same,Potency,[15],inactive
C=CCCCCCCCCCCCC,activation,[2],9.05% (inactive)
same,Potency,[3],inactive
same,max response,[17],14.9%
same,outcome,[4],inactive
same,outcome,[18],inactive
same,max response,[5],-6.65%
same,Potency,[6],inactive
same,Potency,[7],inactive
same,max response,[8],-3.7%
same,max response,[9],10.9% (inactive)
same,activation,[11],0.249% (inactive)
same,max response,[12],-1.61% (inactive)
same,Potency,[19],inactive
same,max response,[13],1.55% (inactive)
same,max response,[14],5.27% (inactive)
same,Potency,[15],inactive
same,max response,[16],1.46% (inactive)
same,outcome,[20],inactive
C=C[Si](C)(C)O[Si](C)(C)C=C,Potency,[1],inactive
same,Potency,[3],inactive
same,outcome,[4],inactive
same,outcome,[18],inactive
same,max response,[5],11.5%
same,Potency,[6],inactive
same,Potency,[7],inactive
same,max response,[8],-11.2%
same,max response,[9],-0.957% (inactive)
same,activity change % (negative = inhibition),[10],3.28% (inactive)
same,activation,[11],-1.78% (inactive)
same,max response,[12],-1.71% (inactive)
same,Potency,[19],inactive
same,max response,[13],-2.71% (inactive)
same,max response,[14],-5.1% (inactive)
same,Potency,[15],inactive
same,max response,[16],0.719% (inactive)
same,outcome,[20],inactive
NCCCCCCCCCCC(=O)O,Potency,[3],inactive
same,max response,[17],0.715%
same,outcome,[4],inactive
same,outcome,[18],inactive
same,max response,[5],-7.72%
same,Potency,[6],inactive
same,activity change % (negative = inhibition),[10],-1.93% (inactive)
same,activation,[11],6.19% (inactive)
same,max response,[12],-1.64% (inactive)
same,max response,[13],-2.31% (inactive)
same,max response,[14],-12% (inactive)
same,Potency,[15],inactive
same,max response,[16],1.01% (inactive)
O=C1CCCCCCCCCCC1,Potency,[1],inactive
same,activation,[2],-8.83% (inactive)
same,Potency,[3],inactive
same,max response,[17],31.3%
same,outcome,[4],inactive
same,max response,[5],-19.7%
same,Potency,[6],inactive
same,Potency,[7],inactive
same,max response,[8],-10.4%
same,max response,[9],4.14% (inactive)
same,activity change % (negative = inhibition),[10],4.81% (inactive)
same,max response,[12],-0.988% (inactive)
same,Potency,[19],inactive
same,max response,[13],-14.8% (inactive)
same,max response,[14],-4.39% (inactive)
same,Potency,[15],inactive
same,max response,[16],0.58% (inactive)
same,outcome,[20],inactive
CCCCOCC(C)O (stereo unspecified),Potency,[1],inactive
same,activation,[2],-3.25% (inactive)
same,Potency,[3],inactive
same,outcome,[4],inactive
same,outcome,[18],inactive
same,max response,[5],-5.52%
same,Potency,[6],inactive
same,Potency,[7],inactive
same,max response,[8],12% and -0.638%
same,max response,[9],-37.2% (inactive) and 3.13% (inactive)
same,activity change % (negative = inhibition),[10],-39.6% (inactive) and 0.784% (inactive)
same,activation,[11],1.48% (inactive) and -0.559% (inactive)
same,max response,[12],0.397% (inactive) and 0.0173% (inactive)
same,Potency,[19],inactive
same,max response,[13],-1.21% (inactive) and -1.7% (inactive)
same,Potency,[14],1.41 mM (active)
same,max response,[14],-2.11% (inactive)
same,Potency,[15],inactive
same,max response,[16],5.94% (inactive) and 2.87% (inactive)
